Compound activity (PubChem BioAssay)
GDH-TPI counter = inhibits GDH-TPI coupling enzymes, artifact for Mtb FBA screen. 360,000 tested, 1.2% active. inhibition, % at 4.8 µM. AID 588335. GDH-TPI coupled enzyme counterscreen, NADH absorbance; in the data active = inhibition above about 30%;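 also: 0% = DMSO wells and 100% = wells lacking the enzyme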
Mtb FBA inh = inhibitors of M. tuberculosis fructose-bisphosphate aldolase | purified M. tuberculosis FBA, fluorescence read-out | inhibition, % at 1 µM | 360,000 tested, 2.3% active; in the data active = inhibition above about 27%;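 also: 0% = vehicle and 100% = reference inhibitor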
Target sequence (P9WQA3 whole entry, looked up): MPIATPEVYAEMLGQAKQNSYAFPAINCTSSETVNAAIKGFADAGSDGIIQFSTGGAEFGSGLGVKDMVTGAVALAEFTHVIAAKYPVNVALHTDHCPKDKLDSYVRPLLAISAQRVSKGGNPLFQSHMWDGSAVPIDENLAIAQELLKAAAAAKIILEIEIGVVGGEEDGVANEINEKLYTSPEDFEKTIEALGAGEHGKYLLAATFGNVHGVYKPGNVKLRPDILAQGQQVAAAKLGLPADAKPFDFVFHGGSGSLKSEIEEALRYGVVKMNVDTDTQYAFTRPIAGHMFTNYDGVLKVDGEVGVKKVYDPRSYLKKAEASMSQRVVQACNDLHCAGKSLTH
BioA inh = inhibitors of Mycobacterium tuberculosis BioA enzyme | purified M. tuberculosis BioA enzyme, plate reader | inhibition, % at 9.99 µM | 360,000 tested, 0.096% active | AID 602481; in the data active = inhibition above about 40%
FadD28 FP inh = inhibitors of Mycobacterium tuberculosis FadD28 bisubstrate binding | FadD28 bisubstrate probe binding, fluorescence polarization | inhibition, % at 12.5 µM | 360,000 tested, 0.22% active; in the data active = inhibition above about 8.5%, passing the limit was not always enough
Mtb hypoxia inh = reduces hypoxia-regulated biosensor signal in M. tuberculosis | M. tuberculosis hypoxia-regulated fluorescent reporter, fluorescence | fluorescence inhibition, % (concentration not given with the values) | 300,000 tested, 0.1% active | AID 1159583; in the data active = fluorescence inhibition mostly above about 23%, no sharp cut-off; inactive = mostly below about 17%
* marks the source's active call; other numbers are inactive results; / = no result shown; + = active, no number. A selection: hits, their analogues and other compounds. The true share with any hit is near 2.9%.

SMILES	GDH-TPI counter	Mtb FBA inh	BioA inh	FadD28 FP inh	Mtb hypoxia inh
C=C1CSc2nc(=O)c3c4c(sc3n21)CCC4	24.9	1.3	1.7	-1.2	42.5*
Cn1cc(Br)c(C(=O)N/N=C/c2cc3ccccc3nc2Cl)n1	31.5*	4.3	-2.1	-0.8	/
O=c1c2c3nc4ccccc4nc3n(CCN3CCOCC3)c2ncn1CCN1CCOCC1	34.3*	21.8	-0.7	-1.4	-0.7
CO[C@@H]1CN(C)C(=O)c2ccc(NC(=O)c3ccc4c(c3)OCO4)cc2OC[C@@H](C)N(CC2CC2)C[C@H]1C	/	/	3.6	/	/
CCOC(=O)c1sc(=S)n(C)c1NC(=O)c1ccc(OC)cc1	36.5*	-0.4	2.8	-3.9	21.1
C[C@@H]1CN([C@H](C)CO)C(=O)c2cc(NS(=O)(=O)c3cn(C)cn3)ccc2O[C@@H]1CN(C)C	/	/	6.6	/	/
O=C(Nc1ccc([N+](=O)[O-])cn1)c1cccnc1	1.5	2.5	1.1	0.8	1.1
Cc1ccc(F)cc1NC(=O)CN1C(=O)NC(C)(c2ccc3c(c2)OCCO3)C1=O (stereo not given)	-0.5	0.5	0.6	-1.7	3.6
CCN(CC)c1ccc(/C=C2\C(=O)NC(=O)N(CC3CCCO3)C2=O)cc1 (stereo not given)	32.7*	-0.6	-0.8	-0.4	10.4
Cc1cc(O)c(C)c(O)c1/C=N/NC(=O)c1cccnc1	31.4*	-1.8	-0.7	-2.9	/
Cn1c(C(C#N)=C(O)CN2CCN(Cc3ccccc3)CC2)nc2ccccc21	/	/	/	/	4.7
CN(C)C(=O)CCC(=O)N(C)CC1CCCN(CCc2ccc(F)cc2)C1 (stereo not given)	-0.8	187.9*	7.0	-4.7	-6.3
COc1ccccc1/C=C/C=N/NC(=O)c1cc(-c2ccc(C)o2)[nH]n1	44.4*	0.4	/	-2.9	/
CC(C)Sc1nsc2nc(=O)c(/C=C3\C=Nc4ccccc43)c(N)n12	14.8	-2.3	-0.5	19.3*	2.4
COc1cc(C=NNc2snc(SC)c2C#N)cc(OC)c1OC	/	/	/	/	4.1
CN(C)c1ccc(/C=C(/NC(=O)c2ccccc2)C(=O)NCCCn2ccnc2)cc1	32.8*	-3.8	0.1	1.0	2.0
CC(C)(C)C1COC(=O)C(Cc2ccc(F)cc2)CC=CCC(CC(=O)N(CCO)Cc2ccccc2)C(=O)N1 (stereo not given)	/	/	/	/	8.2
CCOCCCn1c(=NC(=O)c2cccnc2)c(C(=O)OCC)cc2c(=O)n3ccccc3nc21	12.1	145.1*	2.4	-3.0	7.0
CN(C)c1nc(-c2ccccc2)cc(C(F)(F)F)c1C#N	-2.8	7.2	1.9	-0.5	2.5
Cc1cccc(NC(=O)c2sc(NC(=O)c3ccco3)c(C#N)c2C)c1C	35.5*	2.7	-1.1	-1.4	-4.0
COc1ccc(-c2ccc(C(=O)Nc3ccccc3)c3occc23)c(C)c1	3.6	-2.0	-1.7	-3.5	/
CC(C)CC#Cc1ccc2c(c1)O[C@@H](CN(C)Cc1ccccn1)[C@H](C)CN([C@H](C)CO)S2(=O)=O	/	/	1.2	/	/
CC(C)C(=O)Nc1ccc2c(c1)C(=O)N(C)[C@H]1CC[C@H](CC(=O)N[C@@H](C)c3ccccc3)O[C@H]1CO2	/	/	0.0	/	/
CC(C)NC(=O)N(C)C[C@@H]1Oc2c(NC(=O)c3ccncc3)cccc2C(=O)N([C@H](C)CO)C[C@@H]1C	/	/	3.1	/	/
Cc1cc(=O)oc2c3c(cc(OCC(=O)NCC(=O)O)c12)OC(C)(C)CC3	9.9	+	1.8	1.6	-5.2
SMILES	GDH-TPI counter	Mtb FBA inh	BioA inh	FadD28 FP inh	Mtb hypoxia inh
COc1ccc(C=Nn2c(=S)n(C)c3ccccc32)cc1OC	/	/	/	/	0.8
CCCC#Cc1ccc([C@@H]2[C@H](CO)N3CCCCN(S(=O)(=O)c4ccccc4C)C[C@@H]23)cc1	/	/	-3.6	/	/
COc1ccccc1-c1nc(C#N)c(N2CCN(Cc3ccccc3)CC2)o1	13.5	18.0	0.4	-0.5	8.0
Cc1cc(=O)oc2c3c(cc(OCC(=O)N4CCC[C@H]4C(=O)O)c12)OC(C)(C)CC3	26.5	+	-0.1	-3.4	/
CC(=O)Nc1ccc2ccc3cccc4ccc1c2c34	33.6*	17.9	1.1	-2.9	/
Cc1ccc(S(=O)(=O)Nc2ccc3c(c2)C(=O)N([C@H](C)CO)C[C@@H](C)[C@@H](CN(C)C(=O)Cc2ccccc2)OCCCC[C@H](C)O3)cc1	/	/	1.4	/	/
COc1ccc(CN(C)C[C@@H]2Oc3ccc(NC(=O)Nc4ccc(F)cc4)cc3C(=O)N([C@@H](C)CO)C[C@@H]2C)cc1	/	/	-1.0	/	/
CN(C)S(=O)(=O)c1ccc(C(=O)Nc2nnc(-c3cccs3)o2)cc1	12.3	2.8	/	-0.7	-1.4
CCOC(=O)/C(C#N)=C/c1c(N2CCN(Cc3ccc4c(c3)OCO4)CC2)nc2c(C)cccn2c1=O	6.9	-2.1	-2.0	-0.9	11.2
COC(=O)CC1c2cc(F)ccc2S(=O)(=O)N1Cc1ccccc1OC (stereo not given)	/	/	/	/	2.9
Cc1ccc(-n2nc(CC#N)c(C#N)c2N)cc1	5.8	-0.9	/	0.4	8.6
COCCNC(=S)NCCCNc1nc2cc3c(cc2cc1C#N)OCO3	5.3	180.2*	-0.7	-1.2	-3.9
Fc1ccc(-c2nc3ccccn3c2NCc2ccc3c(c2)OCO3)cc1	14.8	39.4*	0.2	-2.0	12.0
C[C@H]1CCCCO[C@H](CN(C)C(=O)Cc2ccccc2)[C@@H](C)CN([C@@H](C)CO)C(=O)c2cc(NS(=O)(=O)c3ccc(F)cc3)ccc2O1	/	/	0.9	/	/
O=[N+]([O-])c1ccc(N=NNc2ccccc2)cc1	10.8	77.6*	/	-2.9	9.6
CC(C)(C)OC(=O)NCCC(=O)Oc1ccc2ccc(=O)oc2c1	10.3	+	-0.5	-1.5	/
O=C(Nc1ccc2oc(-c3ccccc3F)nc2c1)c1ccccc1F	2.3	2.5	-0.1	-0.3	-3.1
CCOC(=O)N1CCC(NC(=O)c2ccc3c(c2)N(C)CCS3)CC1	16.3	113.6*	-1.0	-1.9	-4.1
C[C@H]1CN([C@@H](C)CO)C(=O)c2cc(C#CCc3ccccc3)cnc2O[C@@H]1CN(C)CC1CCCC1	/	/	0.9	/	/
Cc1c(CCO)c(=O)n2c([nH]c3ccccc32)c1C#N	15.6	+	-1.1	1.3	-3.3
O=C(NCc1ccccc1)[C@@H]1[C@@H](CO)[C@@H]2Cn3c(cccc3=O)[C@H]1N2C(=O)Cc1ccccn1	/	/	1.5	/	/
Cc1ccccc1NC(=O)COC(=O)COc1ccc2ccc(=O)oc2c1	8.8	25.7	-1.2	-0.2	/
CC(=O)Nc1nc2c(c3c1c(=O)oc1ccccc13)CCCCC2	/	/	/	/	6.4
CCCSC1=N/C(=C\C=C\c2ccco2)C(=O)S1	10.6	-1.0	/	14.9*	-0.1
CN1C(=O)S/C(=C/c2cccnc2)C1=O	31.5*	-4.5	-0.4	0.4	-2.9
CO[C@H]1CN(C)C(=O)c2ccc(NC(=O)NC(C)C)cc2OC[C@H](C)N(CCC(F)(F)F)C[C@H]1C	/	/	0.8	/	/
